Out of some 39,000 compounds screened, about 3,300 (8.5%) were called active. The entries come from a sample that favours actives as a whole.

This note sets out measurements from the antibiotic and cytotoxicity screens of Wong et al. (2023).

In this assay the test system is HepG2. Put plainly: cytotoxicity call (relative viability < 0.9). To be noted: 10 µM.
As to `O=C1O[C@H]2CN[C@@H]1C2`, the cytotoxicity call was “inactive”.

As to `COCC(=O)N1[C@@H]2Cn3c(ccc(C4=CCCC4)c3=O)[C@H]1[C@@H](C(=O)OC)[C@@H]2CO`, the cytotoxicity call is “inactive”.

As for `CN1C2CCC1CC(OC(=O)C(CO)c1ccccc1)C2.O=S(=O)(O)O` (centres undefined), the cytotoxicity call is “inactive”.

Take `CCC(=O)OC1CCC2C3CCC4=CC(=O)CCC4(C)C3CCC12C` (centres undefined): the cytotoxicity call is “inactive”.

As for `CN1CCO[C@H]2CN(c3ncccn3)C[C@@H]21`, the cytotoxicity call is “inactive”.

Regarding `CN1CCOC[C@]2(CCCNC2)C1`, the cytotoxicity call was “inactive”.

`Cl.Clc1ccc(C(OCCN2CCCCC2)c2ccccc2)cc1` (centres undefined): the cytotoxicity call is “active”.

On to `N[C@H]1Cc2ccccc2[C@@H]1O`, for which the cytotoxicity call is “inactive”.

In the case of `CC(C)(C)[C@@]1(O)C[C@H]2OC(=O)C[C@]23C(=O)O[C@H]2OC(=O)[C@@H](O)[C@]231`, the cytotoxicity call was “inactive”.

Regarding `CCCC(=O)O[C@H]1CN2CC[C@H](O)[C@@H]2[C@@H](O)[C@@H]1O`, the cytotoxicity call is “inactive”.

Take `CC1(C)C(=O)C=CC2(C)C1=C(O)C(=O)C1(C)C2CCC2(C)C(c3ccoc3)CC3OC321` (centres undefined): the cytotoxicity call is “active”.

Consider `CC1=CC(=O)c2c(O)cccc2C1=O`, for which the cytotoxicity call was “active”.

For the compound `COc1ccc2[nH]cc(CCN)c2c1`, the cytotoxicity call was “inactive”.

`c1cncc(N2CCNCC2)c1`: the cytotoxicity call was “inactive”.

As to `FC(F)(F)c1nnc(N2CCNCC2)s1`, the cytotoxicity call is “inactive”.

In the case of `CCCCS(=O)(=O)N1C[C@H]2CNC[C@@H]2C1`, the cytotoxicity call is “inactive”.

`c1ccc(N2CCNCC2)nc1`: the cytotoxicity call is “inactive”.

`C[C@H]1C[C@@H](O)[C@]2(O)[C@@]13CC(=O)OC[C@@]2(C)[C@](C)(O)C(=O)C3`: the cytotoxicity call was “inactive”.

With `C[C@@H]1CN([C@H](C)CO)C(=O)CCCn2nncc2CO[C@H]1CN(C)C(=O)Oc1ccc2ccccc2c1`, the cytotoxicity call is “inactive”.

Turning to `C1CO[C@H]2[C@@H](C1)CNC[C@H]2N1CCOCC1`, the cytotoxicity call was “inactive”.

For the compound `C[C@@H](O)CN1C[C@H]2C[C@@H](C1)c1cccc(=O)n1C2`, the cytotoxicity call is “inactive”.

On to `O=c1[nH]c2ccccc2n1CCCN1CCC(n2c(=O)[nH]c3cc(Cl)ccc32)CC1`, for which the cytotoxicity call is “inactive”.

Regarding `COCCCNC(=O)[C@@]1(Cc2ccccc2CN=[N+]=[N-])N=C(c2ccc(OCCCO)cc2)O[C@H]1c1ccccc1N=[N+]=[N-]`, the cytotoxicity call was “inactive”.

`COc1ccc(OC(=O)N(C)C[C@H]2OCc3ccccc3-c3c(n(C)c4ccccc34)C(=O)N([C@@H](C)CO)C[C@H]2C)cc1`: the cytotoxicity call is “inactive”.

On to `COc1c(C[C@@H](C)O)c2c3c(C[C@@H](C)O)c(OC)c(=O)c4c(O)cc5c(c6c(cc(O)c(c1=O)c62)OCO5)c43`, for which the cytotoxicity call is “active”.

As to `C=C[C@H]1[C@H](O[C@@H]2O[C@H](CO)[C@@H](O)[C@H](O)[C@H]2O)OC=C2C(=O)OCC[C@H]21`, the cytotoxicity call was “inactive”.

As to `CCN1C[C@H]2C[C@H](C(=O)NCC3CC3)[C@@H](C1)O2`, the cytotoxicity call is “inactive”.

As for `CC(COc1ccc(Oc2ccccc2)cc1)Oc1ccccn1` (centres undefined), the cytotoxicity call is “inactive”.

As to `Cc1ccnc(N2CCNCC2)c1`, the cytotoxicity call is “inactive”.

In the case of `COc1cccc(-c2ccc3c(CCN)c[nH]c3c2)c1`, the cytotoxicity call was “active”.

With `CC1CC(C)C(=O)C(C(O)CC2CC(=O)NC(=O)C2)C1` (centres undefined), the cytotoxicity call was “active”.

`CCN(Cc1ccc(Cl)nc1)C(=C[N+](=O)[O-])NC`: the cytotoxicity call was “inactive”.

For `COc1ccc2c(c1)[nH]c1c(C)nccc12`, the cytotoxicity call was “active”.

Turning to `N[C@H]1CNC(=O)C1`, the cytotoxicity call was “inactive”.

For `C[As](C)SC[C@H](NC(=O)CC[C@H](N)C(=O)O)C(=O)NCC(=O)O`, the cytotoxicity call was “inactive”.

As to `COc1ccc(Cc2nccc3cc(OC)c(OC)cc23)cc1OC.Cl`, the cytotoxicity call is “active”.

For the compound `C[C@@H]1CN([C@@H](C)CO)C(=O)CCCn2nncc2CO[C@@H]1CN(C)C(=O)Oc1ccc2ccccc2c1`, the cytotoxicity call is “inactive”.

As to `COc1ccc2c(c1O)-c1c(OC)c(OC)cc3c1C(C2)N(C)CC3` (centres undefined), the cytotoxicity call was “inactive”.

For the compound `CC(C)[C@H]1CN2CCC[C@H]2[C@@]2(O)O[C@](CC(=O)[C@@H]3C=C4c5cccc6[nH]cc(c56)C[C@H]4N(C)C3)(C(C)C)C(=O)N12`, the cytotoxicity call was “inactive”.

In the case of `CC1=NCCN=C(C)C1N1CCOCC1`, the cytotoxicity call is “inactive”.

In the case of `O=C1NCN(c2ccccc2)C12CCNCC2`, the cytotoxicity call was “inactive”.

Turning to `C#CCN(C)C(C)Cc1ccccc1.Cl` (centres undefined), the cytotoxicity call was “inactive”.

As to `COCCCNC(=O)[C@@]1(Cc2ccccc2N=[N+]=[N-])N=C(c2ccc(OCCCO)cc2)O[C@H]1c1ccccc1N=[N+]=[N-]`, the cytotoxicity call is “inactive”.

For the compound `Nc1ncccc1CN1CC[C@]2(CC(=O)NC2=O)C1`, the cytotoxicity call was “inactive”.

In the case of `CN(C)C(=O)[C@@]1(Cc2ccccc2CN=[N+]=[N-])N=C(c2ccc(OCCCO)cc2)O[C@H]1c1ccccc1N=[N+]=[N-]`, the cytotoxicity call was “active”.

Consider `CC1(C)C(=O)C2OC2C2(C)C1CC(O)C1(C)C2CCC2(C)C(c3ccoc3)OC(=O)C3OC321` (stereo not drawn) [1,2alpha-EPOXYDEACETOXYDIHYDROGEDUNIN ], for which the cytotoxicity call is “inactive”.

For `CNC(C)C(O)c1ccccc1.Cl` (centres undefined), the cytotoxicity call was “inactive”.

With `N[C@@H](c1ccccc1)[C@@H](N)c1ccccc1`, the cytotoxicity call is “inactive”.

Take `O=C(O)c1cc(Cl)ccc1Cl`: the cytotoxicity call is “inactive”.

For the compound `COC(=O)NC(=S)Nc1ccccc1NC(=S)NC(=O)OC`, the cytotoxicity call was “active”.

Regarding `C[C@@H]1CN([C@@H](C)CO)C(=O)CCCn2cc(nn2)CO[C@@H]1CN(C)C(=O)Oc1cccc2ccccc12`, the cytotoxicity call was “inactive”.

Regarding `OC[C@@H](O)Cc1ccc2c(c1)OCO2`, the cytotoxicity call was “inactive”.

Consider `Cc1nnc([C@H]2CCCNC2)o1`, for which the cytotoxicity call is “inactive”.

In the case of `COCCC(=O)N1C[C@H]2CCN[C@H]2C1`, the cytotoxicity call was “inactive”.
